# Assay outcomes: PubChem, several laboratories
# PostGolgi yeast = growth inhibition of a yeast mutant, post-Golgi transport screen; post-Golgi transport phenotypic cell assay; inhibition, % at 10 µM; actives 0.9% (n = 98,000); AID 739;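 note: yeast cells grown in 1536-well plates; yeast grown about 18 h at 30C before absorbance read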
# Calb biofilm kill = kills Candida albicans biofilms. C. albicans biofilm + clotrimazole, Alamar Blue. inhibition, % at 6 µM. actives 0.14% (n = 85,000);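 active = inhibition above 20%; inactive = inhibition below 20%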;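 note: preformed 24 hr biofilms exposed to compound for 48 hr; 0% = biofilm without compound and 100% = blank killed by clotrimazole plus chlorhexidine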
# EphB4 antag = blocks human EphB4 binding to ephrin-B2; P54760; EphB4 LBD / TNYL-RAW-Alexa532 peptide, fluorescence polarization; inhibition, % at 7 µM; actives 0.15% (n = 97,000); AID 720;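 active = inhibition above the screen-wide mean inhibition plus 3 SD, cut at about 15% in these data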;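 note: 0% = DMSO wells and 100% = excess unlabeled TNYL-RAW peptide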
# Target sequence (P54760 whole entry, looked up, the tested form may be a part): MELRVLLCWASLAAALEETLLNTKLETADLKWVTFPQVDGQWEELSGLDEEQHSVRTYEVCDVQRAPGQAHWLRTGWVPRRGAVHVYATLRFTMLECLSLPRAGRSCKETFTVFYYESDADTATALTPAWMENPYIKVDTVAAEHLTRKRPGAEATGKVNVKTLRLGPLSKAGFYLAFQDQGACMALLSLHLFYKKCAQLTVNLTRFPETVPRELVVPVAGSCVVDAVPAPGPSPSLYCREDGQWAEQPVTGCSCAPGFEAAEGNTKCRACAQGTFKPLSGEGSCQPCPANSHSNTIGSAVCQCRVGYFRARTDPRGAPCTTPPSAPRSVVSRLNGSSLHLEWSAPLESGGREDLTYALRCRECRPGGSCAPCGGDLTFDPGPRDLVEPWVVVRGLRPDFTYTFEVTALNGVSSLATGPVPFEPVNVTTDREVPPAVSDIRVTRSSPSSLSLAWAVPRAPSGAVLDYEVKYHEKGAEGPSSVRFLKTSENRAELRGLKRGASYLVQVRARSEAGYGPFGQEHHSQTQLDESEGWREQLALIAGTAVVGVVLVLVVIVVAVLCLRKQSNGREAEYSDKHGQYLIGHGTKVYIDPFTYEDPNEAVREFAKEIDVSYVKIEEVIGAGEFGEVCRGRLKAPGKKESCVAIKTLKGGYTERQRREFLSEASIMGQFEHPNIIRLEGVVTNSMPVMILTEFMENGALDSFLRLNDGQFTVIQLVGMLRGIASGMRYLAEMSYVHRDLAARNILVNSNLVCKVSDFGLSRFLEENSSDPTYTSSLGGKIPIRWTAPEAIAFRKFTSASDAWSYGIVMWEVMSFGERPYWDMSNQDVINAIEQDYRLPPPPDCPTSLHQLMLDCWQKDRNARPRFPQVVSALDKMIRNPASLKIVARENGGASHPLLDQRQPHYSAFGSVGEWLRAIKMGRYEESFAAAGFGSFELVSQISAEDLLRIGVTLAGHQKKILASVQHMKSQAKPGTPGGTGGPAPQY
# PostGolgi ctrl = yeast control strain growth, post-Golgi counter-screen; efflux-deficient yeast background strain, growth absorbance A615, 16 h; inhibition, % at 10 µM; actives 5% (n = 98,000); AID 738
# An asterisk follows results filed as active; · = no result shown; [ ] = another dose, or the depositor's remark. Shown are actives, neighbours in structure and some others; about 5.2% of the full set was active somewhere. Cut-off read from the data, not from the text of the source, unless noted: active = inhibition above about 30%; inactive = the rest.
SMILES,PostGolgi yeast,Calb biofilm kill,EphB4 antag,PostGolgi ctrl
CCOc1cc(C2C(C(=O)OCC(C)C)=C(C)N=C3SCCC(=O)N32)ccc1OC(C)=O (stereo not drawn),3,6,1,11
O=C(c1cc(Br)c(Br)s1)N1CCN(C/C=C/c2ccccc2)CC1,8,3,-2,46*
O=C(CN1CCCC1)N/N=C/c1ccc(-c2cccc(Cl)c2)o1,3,·,-3,9
Cc1nn(-c2ccccc2)c(C)c1/C=N\N1CCN(c2ccc(Cl)cc2)CC1,66*,·,1,47*
O=C(N/N=C\c1ccc(Sc2ccccn2)o1)c1cccc(Br)c1,-4,·,-1,-2
COc1ccc(OCCn2cc(/C(N)=N/O)c3ccccc32)cc1,-3,3,1,1
Clc1cc(Sc2ccc(Br)cc2)nnc1-c1ccccc1,-8,·,6,65*
Cc1ccc(OCCCCn2cnc3ccccc32)c(C)c1,-4,6,-4,32*
COc1cc2c(C(=O)N3CCN(c4ccccc4C)CC3)c(C)oc2cc1Br,-3,·,4,57*
Cn1c(=O)[nH]c(=O)c2c1nc(Br)n2CC(O)c1ccccc1 (stereo not drawn),-15,-3,-6,-4
CCCc1cc(-c2n[nH]c(=S)n2C(C)c2ccccc2)cs1 (stereo not drawn),-4,·,3,42*
COc1cccc(C(C#N)N2CCOCC2)c1 (stereo not drawn),0,-3,22*,-3
NC(=O)c1c(NC(=O)CN2C(=O)CCC2=O)sc2c1CCCCC2,32*,·,-4,-9
COc1ccccc1OC(=O)CN1C(=O)c2ccccc2C1=O,-5,-1,-4,-8
O=C(OCc1nnc(-c2ccccc2)o1)C1CCN(S(=O)(=O)c2cccs2)CC1,0,0,1,1
C=CCN(CC=C)Cc1c(C)[nH]c2ccc(C(=O)OCC)cc2c1=O,11,6,-3,2
CNC(=O)C1CC(=O)N(c2ccc(C)cc2)C1 (stereo not drawn),0,4,-6,3
Cn1c(C(=O)N2CCN(c3nc4ccccc4s3)CC2)cc2sccc21,-9,7,-7,45*
Cc1ccc(S(=O)(=O)Nc2cccc3ncccc23)s1,-2,·,3,36*
O=C(CSc1nnc(-c2cccs2)n1-c1cccc(Cl)c1)c1cccc2c1OCCO2,9,3,9,9
CCOc1ccc(NC(=O)C(C)Oc2ccccc2C(=O)Nc2cccc(Cl)c2Cl)cc1 (stereo not drawn),-6,·,-8,-6
COC(=O)Nc1ccc(OCc2ccccc2)cc1,14,1,-5,4
CC1CCN(C(=O)c2cc(-c3ccccc3O)on2)CC1,-10,-1,0,35*
CCOc1ccc(/C(O)=C2/C(=O)C(=O)N(CCCn3ccnc3)C2c2cccs2)cc1Cl (stereo not drawn),6,14,-14,4
CCOC(=O)NCc1ccc(CNC(=O)OCC)cc1,14,3,·,9
SMILES,PostGolgi yeast,Calb biofilm kill,EphB4 antag,PostGolgi ctrl
CC1(C)N([O-])C2=C(c3ccccc3C2=O)[N+](=O)C1(C)C,-1,-2,3,-9
N#Cc1ccc(CSc2ncnc3c2cnn3Cc2ccccc2)cc1,-1,9,-8,39*
COc1cccc(C2CC(c3cccs3)=NN2C(=O)CSC2=NN3CCCC(=O)N=C3S2)c1OC (stereo not drawn),1,10,4,20
O=C(/C=C/c1cccc(Cl)c1)c1nc2ccccc2[nH]1,100*,·,-2,93*
CCOC(=O)N1CCC2(CC1)CC(=O)c1c(ccc3oc(C(=O)O)c(C)c13)O2,0,-5,·,9
COc1ccc(Nc2nc(N)nc(COc3ccc(OC)cc3)n2)cc1,-1,2,1,4
O=C(/C=C/c1ncc(C(F)(F)F)cc1Cl)OCc1ccccc1,19,·,-9,3
CCOC(=O)c1c(C)oc2cc3c(C(=O)OCC)c(C)oc3cc12,·,3,2,·
Cc1nn(-c2ccccc2)c(C)c1/C=N/NC(=O)c1cc(-c2ccc(Cl)s2)[nH]n1,54*,·,9,46*
O=C(NCc1ccccc1)c1sc(=S)n2c1[nH]c(=O)c1ccccc12,4,8,2,47*
CSc1nc(NC(C)(C)C)nc(Oc2ccc(=O)n(C)n2)n1,-16,-1,3,-4
O=C(CNC(=O)Cc1ccccc1)NCC(=O)OCc1ccc(C(=O)c2ccccc2)cc1,-3,·,1,2
Cc1ccc2[nH]c3c(c2c1)CN(C(=O)CN1c2ccc(F)cc2CCC1C)CC3 (stereo not drawn),7,1,6,32*
Cc1oc2c(c1C(=O)c1ccccc1)C(=O)C(=O)c1ccccc1-2,27,1,5,43*
CCOc1ccc(Br)cc1C1C(C(=O)OC)=C(N)Oc2cc(N(C)C)ccc21 (stereo not drawn),1,2,0,31*
c1ccc(-c2cc(-c3nn4c(-c5ccco5)nnc4s3)c3ccccc3n2)cc1,-4,6,1,38*
CCOC(=O)/C(N)=C/c1ncc(C(F)(F)F)cc1Cl,3,·,1,-9
CCn1c(-c2ccc(F)cc2)cnc1SCC(=O)N1CCCCC1C (stereo not drawn),1,·,5,14
COc1cc2c(cc1OC)C1(NCC2)C(=O)Nc2ccccc21 (stereo not drawn),0,7,1,48*
COC(=O)Nc1ccc(S(=O)(=O)N2CCN(c3ccc(F)cc3)CC2)cc1,-9,9,-9,38*
Cc1ccc2[nH]c3c(c2c1)CCc1cn[nH]c1-3,-3,7,3,63*
CCOC(=O)C1CCN(c2ncnc3c2oc2ccc(Cl)cc23)CC1,5,-2,-6,33*
CCOc1ccccc1CNC(=O)c1cc2oc3ccccc3c2n1CC,-7,-1,7,31*
Cc1cccc(N2CCN(c3nc4ccc(Cl)cc4n4cnnc34)CC2)c1C,·,4,·,·
O=C(NCc1ccc(Cl)cc1)c1ccc(Br)o1,4,·,-2,11
SMILES,PostGolgi yeast,Calb biofilm kill,EphB4 antag,PostGolgi ctrl
CC1CCN(S(=O)(=O)c2ccc(F)c(C(=O)O)c2)CC1,4,4,-3,-1
Nc1ccccc1-c1nnc(SCc2ccccc2Cl)[nH]c1=O,-7,1,0,37*
COc1ccccc1N1CCN(C(=O)c2cc(-c3cccs3)on2)CC1,11,4,·,50*
COCCNC(=O)C(c1cccs1)N(C(=O)Cn1nnc2ccccc21)c1ccc(OC)cc1 (stereo not drawn),·,8,-2,·
COc1ccc(/C=N/n2c(SC)nnc(C(C)(C)C)c2=O)c(OC)c1,20,0,3,8
Cn1c(=O)c(NCCO)c2c3c(cccc31)C(=O)c1ccccc1-2,7,9,31*[fluorescence artefact?],6
CCOC(=O)C(C(C)=O)C(c1ccc(OCCC(C)C)cc1)C(C(C)=O)C(=O)OCC (stereo not drawn),·,7,0,·
CCCCn1c2nc3ccccc3nc2c2c(=O)n(C(C)CC)cnc21 (stereo not drawn),37*,0,0,23
c1ccc2c(c1)oc1c(NCCCn3ccnc3)ncnc12,1,13,-2,4
NC(=S)N/N=C\c1ccc(-c2cccc(Cl)c2Cl)o1,9,8,-5,48*
